Results taken from PubChem BioAssay (Tox21).
Results filed as inconclusive are left out. Calls of active or inactive are those of the source. Unless noted, calls follow the shape of the dose curve; as a rule, active = well fitted curve in the direction sought with a large enough effect in the repeat runs; inconclusive = weak or mixed curves; inactive = no such curve, though single readings can be large; an effect the other way counts as inactive or inconclusive.

Tests used:
[1] = qHTS RealTime-Glo MT Cell Viability Assay in HEK293 cells - 0 hour (AID 1224880); also: top concentration of the series differs between compounds; nearly all actives have a fitted effect of over 45% in size
Procedure, shortened: (§1)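 Measured as luminescence from the same continuously cultured HEK293 wells at successive time points (0, 8, 16, 24, 32, 40 h) after compound addition. Reagent present from seeding; dosing at 5 h; incubation 37 C.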

[2] = A CellTox Green Cytotoxicity Assay to monitor cytotoxicity in HEK293 cells - 32 hour (AID 1224881); also: nearly all actives have a fitted effect of over 40% in size
Procedure, shortened: (§2)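 Homogeneous no-lysis format: HEK293 cell suspension mixed with CellTox Green reagent, seeded, incubated 5 h at 37 C/5% CO2, then dosed by pintool with compound in DMSO.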

[3] = A CellTox Green Cytotoxicity Assay to monitor cytotoxicity in HepG2 cells - 0 hour (AID 1224882); also: nearly all actives have a fitted effect of over 35% in size
Procedure, shortened: (§3)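 Fluorescent DNA-binding dye, 600 HepG2 cells/well, 5 h preincubation then compound in DMSO; same plates read at 0–40 h, 37 C.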

[4] = A CellTox Green Cytotoxicity Assay to monitor cytotoxicity in HEK293 cells - 8 hour (AID 1224884); also: nearly all actives have a fitted effect of over 35% in size; also: potency is read from the fitted curve at half-maximal effect
Procedure, shortened: as §2

[5] = qHTS RealTime-Glo MT Cell Viability Assay in HEK293 cells - 24 hour (AID 1224886); also: top concentration of the series differs between compounds; nearly all actives have a fitted effect of over 50% in size
Procedure, shortened: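 Homogeneous bioluminescent viability format in HEK293 cells (600 cells/well). Following 5 h at 37 C/5% CO2, 23 nL compound was pintooled; the signal was measured repeatedly during 40 h incubation.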

[6] = qHTS RealTime-Glo MT Cell Viability Assay in HEK293 cells - 8 hour (AID 1224887); also: top concentration of the series differs between compounds; nearly all actives have a fitted effect of over 50% in size
Procedure, shortened: as §1

[7] = A CellTox Green Cytotoxicity Assay to monitor cytotoxicity in HEK293 cells - 16 hour (AID 1224888); also: nearly all actives have a fitted effect of over 35% in size; also: potency is read from the fitted curve at half-maximal effect
Procedure, shortened: as §2

[8] = qHTS RealTime-Glo MT Cell Viability Assay in HepG2 cells - 0 hour (AID 1224889); also: nearly all actives have a fitted effect of over 50% in size
Procedure, shortened: (§4)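 Cell number in HepG2 cultures estimated from NanoLuc luminescence generated by metabolic reduction of a prosubstrate by living cells. The homogeneous, nonlytic format allowed repeated reads at 0, 8, 16, 24, 32 and 40 h of compound exposure.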

[9] = A CellTox Green Cytotoxicity Assay to monitor cytotoxicity in HepG2 cells - 8 hour (AID 1224890); also: nearly all actives have a fitted effect of over 45% in size
Procedure, shortened: as §3

[10] = qHTS assay to identify small molecule antagonists of the estrogen receptor alpha (ER-alpha) signaling pathway using the BG1 cell line in the presence of 0.1 nM 17-beta-estradiol - cell viability counter screen (AID 1259241); also: nearly all actives have a fitted effect of over 40% in size
Procedure, shortened: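 Cytotoxicity counter-screen: live-cell protease activity measured by fluorescence (30 min reagent step) in the same wells. Cells were VM7Luc4E2 with endogenous ER-alpha and ERE-driven luciferase, treated 22 hr at 37C alongside 0.1 nM 17beta-estradiol final.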

[11] = qHTS assay to identify small molecule antagonists of the androgen receptor (AR) signaling pathway using the MDA cell line in the presence of 0.5 nM R1881 - cell viability counter screen (AID 1259242); also: nearly all actives have a fitted effect of over 45% in size
Procedure, shortened: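 Human breast carcinoma MDA-kb2 cells, cultured without CO2, receive compounds alongside 0.5 nM (final) R1881 agonist. After 16 hr at 37C, viability is taken as live-cell protease signal.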

[12] = qHTS assay to identify small molecule phospholipidosis (PLD) inducers (AID 1259344; active = well fitted curve in the direction sought with a large enough effect; an effect the other way counts as inactive or inconclusive)
Procedure, shortened: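 Cells (HepG2, 900 per well) attach for 4 h, receive LipidTOX Red and compound together, incubate 24 h at 37 C, are fixed 30 min with paraformaldehyde/Hoechst, then imaged at one site per well.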

[13] = qHTS assay to identify small molecule HDAC inhibitors (AID 1259364);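 also: wild-type HCT-116 cells with endogenous class I/II HDAC activity; top concentration of the series differs between compounds; nearly all actives have a fitted effect of over 45% in size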
Procedure, shortened: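 After a 2 hr compound incubation (37C, 5% CO2), HCT-116 cells seeded at 1,500/well the day before received HDAC-Glo reagent; signal read as luminescence after 30 min at room temperature.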

[14] = qHTS assay to identify small molecule HDAC inhibitors - cell viability counter screen (AID 1259365); also: series mostly up to about 92 µM; nearly all actives have a fitted effect of over 50% in size
Procedure, shortened: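 CellTiter-Glo luminescence (30 min, room temperature) reported viability after a 2 h compound exposure at 37 C. Cells: wild-type HCT-116, 1,500 per well, seeded the night before.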

[15] = qHTS assay to identify small molecule agonists of the sonic hedgehog signaling (Shh) pathway - cell viability counter screen (AID 1259366); also: nearly all actives have a fitted effect of over 50% in size
Procedure, shortened: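 Cytotoxicity counter screen: CellTiter-Fluor reagent added after 23 h compound exposure, then 1 h at 37C and fluorescence read. Cells were 3T3 Gli1-Luc, seeded 2,000 per well and dosed 4 h post-plating.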

[16] = qHTS assay to identify small molecule antagonists of the sonic hedgehog signaling (Shh) pathway - cell viability counter screen (AID 1259367); also: nearly all actives have a fitted effect of over 55% in size
Procedure, shortened: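 Cytotoxicity was assessed in parallel with Shh reporter activity by measuring live-cell protease fluorescence (CellTiter-Fluor) in NIH/3T3 cells stably carrying Gli1-Luc, treated with compound under conditioned medium stimulation for 23 hr plus 1 hr reagent incubation.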

[17] = qHTS RealTime-Glo MT Cell Viability Assay in HepG2 cells - 16 hour (AID 1224885); also: nearly all actives have a fitted effect of over 50% in size
Procedure, shortened: as §4

[18] = biological target: Androgen receptor (Homo sapiens) (UniProt P10275); assay: qHTS assay to identify small molecule antagonists of the androgen receptor (AR) signaling pathway using the MDA cell line in the presence of 0.5 nM R1881 (AID 1259243); also: nearly all actives have a fitted effect of over 50% in size
Procedure, shortened: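 Cells: MDA-kb2 (MMTV-luc). Stimulus: 0.5 nM R1881. Time: 16 hr, 37C, no CO2. Detection: ONE-Glo luminescence after 30 min at RT.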

[19] = biological target: Estrogen receptor (Homo sapiens) (UniProt P03372); assay: qHTS assay to identify small molecule antagonists of the estrogen receptor alpha (ER-alpha) signaling pathway using the BG1 cell line in the presence of 0.1 nM 17-beta-estradiol (AID 1259244); also: nearly all actives have a fitted effect of over 50% in size
Procedure, shortened: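 Seeding of stripped-serum-adapted VM7Luc4E2 cells, 24 h attachment, compound transfer, then 0.1 nM final 17beta-estradiol; after 22 h incubation, ONE-Glo reagent and luminescence reading.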

Measured: Potency

Chain of Estrogen receptor (Homo sapiens) (P03372 whole entry, looked up): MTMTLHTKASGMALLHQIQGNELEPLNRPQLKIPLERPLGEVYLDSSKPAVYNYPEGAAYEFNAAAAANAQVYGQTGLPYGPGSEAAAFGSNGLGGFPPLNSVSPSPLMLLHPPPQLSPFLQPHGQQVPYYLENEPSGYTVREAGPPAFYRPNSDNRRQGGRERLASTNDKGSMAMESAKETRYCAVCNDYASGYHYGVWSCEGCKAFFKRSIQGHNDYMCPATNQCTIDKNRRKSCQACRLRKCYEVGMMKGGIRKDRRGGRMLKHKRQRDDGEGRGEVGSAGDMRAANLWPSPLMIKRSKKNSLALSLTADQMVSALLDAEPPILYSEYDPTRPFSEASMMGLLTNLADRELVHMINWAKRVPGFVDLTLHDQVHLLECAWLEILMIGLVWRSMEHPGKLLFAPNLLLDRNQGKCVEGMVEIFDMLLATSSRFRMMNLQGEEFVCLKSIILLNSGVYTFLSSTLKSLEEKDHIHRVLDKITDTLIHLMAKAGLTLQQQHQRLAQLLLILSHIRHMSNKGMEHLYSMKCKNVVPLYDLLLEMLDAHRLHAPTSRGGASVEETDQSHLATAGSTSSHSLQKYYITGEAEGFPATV
Chain of Androgen receptor (Homo sapiens) (P10275 whole entry, looked up): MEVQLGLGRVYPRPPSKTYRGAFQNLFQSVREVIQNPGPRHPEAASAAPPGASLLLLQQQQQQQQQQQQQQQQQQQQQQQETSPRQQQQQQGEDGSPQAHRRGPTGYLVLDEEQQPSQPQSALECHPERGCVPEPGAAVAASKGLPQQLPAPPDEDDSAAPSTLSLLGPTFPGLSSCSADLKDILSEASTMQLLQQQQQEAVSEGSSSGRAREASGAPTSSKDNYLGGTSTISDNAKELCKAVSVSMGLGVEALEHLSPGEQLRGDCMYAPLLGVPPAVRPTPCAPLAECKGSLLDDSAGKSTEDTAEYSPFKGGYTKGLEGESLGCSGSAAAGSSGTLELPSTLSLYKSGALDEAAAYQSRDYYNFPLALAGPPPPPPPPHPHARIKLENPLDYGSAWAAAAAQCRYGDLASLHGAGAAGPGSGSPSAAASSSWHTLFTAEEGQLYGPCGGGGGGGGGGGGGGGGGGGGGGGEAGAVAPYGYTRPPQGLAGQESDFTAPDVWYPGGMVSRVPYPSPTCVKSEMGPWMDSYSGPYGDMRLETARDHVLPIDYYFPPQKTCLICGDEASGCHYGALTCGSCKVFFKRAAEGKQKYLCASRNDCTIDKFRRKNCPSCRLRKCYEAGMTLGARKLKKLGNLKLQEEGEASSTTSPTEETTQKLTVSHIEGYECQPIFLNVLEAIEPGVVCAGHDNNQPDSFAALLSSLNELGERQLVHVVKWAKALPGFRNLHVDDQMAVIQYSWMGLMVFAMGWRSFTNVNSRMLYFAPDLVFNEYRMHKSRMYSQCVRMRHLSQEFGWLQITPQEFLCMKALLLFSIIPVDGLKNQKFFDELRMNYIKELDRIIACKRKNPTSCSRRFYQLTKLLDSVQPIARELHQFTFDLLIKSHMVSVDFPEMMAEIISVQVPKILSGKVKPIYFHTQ

COc1cc(C(=O)N2CCOCC2)cc(OC)c1OC
inactive: [1] | [2] | [3] | [4] | [5] | [6] | [7] | [8] | [9] | [10] | [11] | [12] | [13] | [14] | [15] | [16]

CC1(C)SC(C)(C)SC(C)(C)S1
inactive: [1] | [2] | [3] | [4] | [17] | [6] | [7] | [8] | [10] | [11] | [18] | [19] | [13] | [14] | [15] | [16]

CCCCCCCCC=O
inactive: [1] | [2] | [3] | [4] | [5] | [6] | [7] | [8] | [10] | [11] | [13] | [14] | [15] | [16]

CC(C)c1cccc(C(C)C)c1N
inactive: [1] | [3] | [4] | [17] | [5] | [6] | [7] | [8] | [9] | [10] | [11] | [19] | [14] | [15] | [16]

NC(=O)c1ncn([C@@H]2O[C@H](CO)[C@@H](O)[C@H]2O)c1O
active: [4] 23.9 µM | [7] 19 µM
inactive: [1] | [17] | [5] | [6] | [8] | [10] | [11] | [19] | [12] | [13] | [15] | [16]
